# Values joined by “and” are separate entries in the source; they are usually repeats but may differ in a detail not shown here. Equal entries are not always repeated. Results filed as inconclusive are left out. Where a call stands in place of a potency, no number is given. Some compounds were tested as several samples or in several runs, with calls that do not always agree. Active and inactive are the calls of the source. Unless noted, calls come from the whole dose curve; as a rule, active = well fitted curve in the direction sought with a large enough effect in the repeat runs; inconclusive = weak or mixed curves; inactive = no such curve, though single readings can be large; an effect the other way counts as inactive or inconclusive.
# Tests used:
# [1] = target: Thyrotropin receptor (Homo sapiens) (UniProt P16473); experiment: qHTS assay to identify small molecule agonists of the thyroid stimulating hormone receptor (TSHR) signaling pathway (AID 1224843; calls by dose curve; note: nearly all actives have a fitted effect of over 45% in size; note: potency is the fitted concentration of half-maximal effect)
# Sequence of Thyrotropin receptor (Homo sapiens) (P16473 whole entry, looked up): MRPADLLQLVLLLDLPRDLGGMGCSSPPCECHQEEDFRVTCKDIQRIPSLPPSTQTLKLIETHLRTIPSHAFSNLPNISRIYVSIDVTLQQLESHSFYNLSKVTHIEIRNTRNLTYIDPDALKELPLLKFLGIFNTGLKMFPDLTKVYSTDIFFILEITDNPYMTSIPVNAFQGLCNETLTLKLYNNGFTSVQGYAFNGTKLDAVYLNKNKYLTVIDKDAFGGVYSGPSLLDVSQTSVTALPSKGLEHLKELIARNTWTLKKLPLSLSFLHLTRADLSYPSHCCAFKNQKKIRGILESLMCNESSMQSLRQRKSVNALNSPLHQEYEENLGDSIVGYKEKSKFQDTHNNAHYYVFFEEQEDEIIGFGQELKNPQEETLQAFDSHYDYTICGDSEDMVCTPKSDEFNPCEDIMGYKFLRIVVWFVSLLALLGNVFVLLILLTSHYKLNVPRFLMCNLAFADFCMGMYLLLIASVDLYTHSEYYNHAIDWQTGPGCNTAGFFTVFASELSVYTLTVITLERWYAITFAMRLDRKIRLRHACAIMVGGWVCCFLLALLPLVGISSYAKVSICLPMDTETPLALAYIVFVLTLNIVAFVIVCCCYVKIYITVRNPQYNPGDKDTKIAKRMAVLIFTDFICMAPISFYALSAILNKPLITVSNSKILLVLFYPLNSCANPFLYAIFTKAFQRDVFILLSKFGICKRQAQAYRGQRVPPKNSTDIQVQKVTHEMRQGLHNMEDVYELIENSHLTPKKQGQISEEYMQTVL
# Method in brief: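 TSHR-expressing HEK293 cells (800 per well) were exposed to compounds for 30 min at room temperature. cAMP was then detected by HTRF competition with cAMP-d2 and anti-cAMP cryptate, read after 1 h at room temperature. Fifteen concentrations, triplicate.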
# [2] = qHTS assay to identify small molecule agonists of the hypoxia (HIF-1) signaling pathway - cell viability counter screen (AID 1224844; calls by dose curve; note: nearly all actives have a fitted effect of over 50% in size; note: potency is the fitted concentration of half-maximal effect)
# Method in brief: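 ME-180 HRE-bla cells, 2,000/well, 0.5% dialyzed FBS; 5 hr settle, 17 hr compound at 37C/5% CO2; CCF4-AM reporter read first, then CellTiter-Glo luminescence after 30 min RT.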
# [3] = qHTS assay to identify small molecule agonists of H2AX (AID 1224845; active = well fitted activation curve with a large enough effect in the signal ratio in the repeat runs, not every such curve was filed as active; the % refers to the signal ratio; note: potency is the fitted concentration of half-maximal effect)
# Method in brief: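 Wild-type CHO-K1 cells plated overnight, then exposed 3 hr at 37C to compounds at 15 concentrations (0.76% DMSO). Lysed, then HTRF anti-pH2AX(S139)-cryptate/anti-H2AX-d2 detection after 24 hr at room temperature; emissions 665 and 620 nm.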
# [4] = qHTS assay to identify small molecule agonists of H2AX - cell viability counter screen (AID 1224847; calls by dose curve; note: nearly all actives have a fitted effect of over 30% in size; note: potency is the fitted concentration of half-maximal effect)
# Method in brief: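 Viability of CHO-K1 (wild type) cells after 3 hr compound exposure was measured by CellTiter-Glo luminescence.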
# [5] = qHTS assay to identify small molecule antagonists of the estrogen related receptor (ERR) signaling pathway from Tox21 library (AID 1224848); note: nearly all actives have a fitted effect of over 50% in size; note: potency is the fitted concentration of half-maximal effect
# Method in brief: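 Cells: ERR line, 2,000/well; 6 h preincubation 37 C/5% CO2. Cpd in DMSO via pin tool; 18 h, 37 C. ONE-Glo, 30 min RT, luminescence.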
# [6] = qHTS assay to identify small molecule agonists of the estrogen related receptor (ERR) signaling pathway from Tox21 library (AID 1224849; calls by dose curve; note: nearly all actives have a fitted effect of over 15% in size); details: ERR reporter cell line, ONE-Glo luciferase, 18 h
# Method in brief: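 ERR cells, 6 h pre-incubation 37 C/5% CO2; cpd in DMSO pinned; 18 h 37 C; ONE-Glo added, 30 min RT; luminescence read. Agonist mode, qHTS.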
# [7] = qHTS RealTime-Glo MT Cell Viability Assay in HEK293 cells - 32 hour (AID 1224868); note: nearly all actives have a fitted effect of over 50% in size; note: potency is the fitted concentration of half-maximal effect
# Method in brief: (§1)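 Reads taken at 0, 8, 16, 24, 32 and 40 h from the same wells. HEK293 cells (600/well) carried RealTime-Glo reagents from seeding, with compound added after a 5 h settle at 37 C.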
# [8] = A CellTox Green Cytotoxicity Assay to monitor cytotoxicity in HEK293 cells - 0 hour (AID 1224869); note: nearly all actives have a fitted effect of over 50% in size
# Method in brief: (§2)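 Nonlytic real-time cytotoxicity: HEK293 + CellTox Green reagent plated, 5 h preincubation, pintool compound addition (23 nL in DMSO), 37 C for 40 h, fluorescence measured at successive time points.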
# [9] = A CellTox Green Cytotoxicity Assay to monitor cytotoxicity in HEK293 cells - 40 hour (AID 1224871); note: nearly all actives have a fitted effect of over 45% in size; note: potency is the fitted concentration of half-maximal effect
# Method in brief: as §2
# [10] = qHTS RealTime-Glo MT Cell Viability Assay in HEK293 cells - 16 hour (AID 1224872); note: nearly all actives have a fitted effect of over 50% in size; note: potency is the fitted concentration of half-maximal effect
# Method in brief: as §1
# [11] = qHTS RealTime-Glo MT Cell Viability Assay in HEK293 cells - 40 hour (AID 1224874); details: RealTime-Glo luminescence; max response: stronger effect = lower value; note: nearly all actives have a fitted effect of over 50% in size; note: potency is the fitted concentration of half-maximal effect
# Method in brief: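 Cells were seeded together with NanoLuc luciferase and a prosubstrate that viable cells reduce to a luciferase substrate. After a 5 h incubation at 37 C/5% CO2, compounds were added and luminescence was measured repeatedly during 40 h of treatment.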
# [12] = A CellTox Green Cytotoxicity Assay to monitor cytotoxicity in HEK293 cells - 24 hour (AID 1224875); note: nearly all actives have a fitted effect of over 45% in size; note: potency is the fitted concentration of half-maximal effect
# Method in brief: as §2
# [13] = A CellTox Green Cytotoxicity Assay to monitor cytotoxicity in HepG2 cells - 16 hour (AID 1224876); note: nearly all actives have a fitted effect of over 45% in size
# Method in brief: (§3)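 Read-out is fluorescence of a cyanine dye excluded from live cells that stains DNA of dead HepG2 cells, with signal proportional to cytotoxicity. Plates were read at 0, 8, 16, 24, 32 and 40 h after compound addition.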
# [14] = A CellTox Green Cytotoxicity Assay to monitor cytotoxicity in HepG2 cells - 24 hour (AID 1224878); note: nearly all actives have a fitted effect of over 45% in size; note: potency is the fitted concentration of half-maximal effect
# Method in brief: as §3
# [15] = A CellTox Green Cytotoxicity Assay to monitor cytotoxicity in HepG2 cells - 40 hour (AID 1224879); note: nearly all actives have a fitted effect of over 40% in size; note: potency is the fitted concentration of half-maximal effect
# Method in brief: as §3
# [16] = qHTS assay to identify small molecule agonists of the hypoxia (HIF-1) signaling pathway (AID 1224846; active = well fitted activation curve with a large enough effect in the signal ratio in the repeat runs, not every such curve was filed as active; the % refers to the signal ratio)
# Method in brief: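 Cell line: CellSensor HRE-bla ME-180; 2,000 cells/well; 0.5% dialyzed FBS; 5 h preincubation; DMSO compound pin transfer; 17 h, 37C, 5% CO2; CCF4-AM added; bla FRET signal scored for activation.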
# [17] = qHTS RealTime-Glo MT Cell Viability Assay in HepG2 cells - 24 hour (AID 1224867); note: nearly all actives have a fitted effect of over 50% in size
# Method in brief: (§4)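 HepG2 suspension premixed with RealTime-Glo reagents is plated at 600 cells per well and left 5 h at 37 C/5% CO2. Compounds in DMSO then go in, and bioluminescence reflecting viable cell number is recorded over 40 h.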
# [18] = qHTS RealTime-Glo MT Cell Viability Assay in HepG2 cells - 8 hour (AID 1224873); note: nearly all actives have a fitted effect of over 55% in size
# Method in brief: (§5)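 HepG2 cells mixed with RealTime-Glo MT reagents (NanoLuc plus cell-permeant prosubstrate) were seeded at 600 cells/well, incubated 5 h at 37 C/5% CO2, then pinned with compounds in DMSO; nonlytic luminescence tracked viability during 40 h treatment.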
# [19] = qHTS RealTime-Glo MT Cell Viability Assay in HepG2 cells - 32 hour (AID 1224877); note: nearly all actives have a fitted effect of over 55% in size
# Method in brief: as §4
# [20] = qHTS RealTime-Glo MT Cell Viability Assay in HepG2 cells - 40 hour (AID 1224870); note: nearly all actives have a fitted effect of over 50% in size
# Method in brief: as §5
smiles,measurement,setting,value
C#CCOS(=O)OC1CCCCC1Oc1ccc(C(C)(C)C)cc1 (stereo not given),Potency,[1],12.2 µM (active) and 24.3 µM (active)
same,Potency,[2],43.6 µM (active)
same,Potency,[3],inactive
same,Potency,[4],4.5 µM (active)
same,Potency,[5],1.37 µM (active) and 1.54 µM (active)
same,"activity change, positive = activation",[6]; at 92.4 µM (top of the series),-66% (inactive) and -59.3% (inactive)
same,Potency,[7],13.8 µM (active) and 19.5 µM (active)
same,Potency,[8],inactive
same,Potency,[9],21.9 µM (active)
same,Potency,[10],17.4 µM (active) and 19.5 µM (active)
same,Potency,[11],7.77 µM (active) and 21.9 µM (active)
same,Potency,[12],inactive
same,Potency,[13],inactive
same,Potency,[14],inactive
same,Potency,[15],inactive
CC(C)Oc1cc(-n2nc(C(C)(C)C)oc2=O)c(Cl)cc1Cl,Potency,[1],inactive
same,Potency,[2],inactive
same,Potency,[3],inactive
same,outcome,[16],inactive
same,Potency,[4],inactive
same,Potency,[17],inactive
same,Potency,[7],34.7 µM (active)
same,Potency,[8],inactive
same,Potency,[9],682 nM (active) and inactive
same,Potency,[18],inactive
same,Potency,[11],34.7 µM (active)
same,Potency,[13],inactive
same,Potency,[19],inactive
same,Potency,[14],inactive
same,Potency,[15],inactive
CCOC(=O)C(C)OC(=O)c1cc(Oc2ccc(C(F)(F)F)cc2Cl)ccc1[N+](=O)[O-] (stereo not given),Potency,[2],inactive
same,outcome,[16],inactive
same,Potency,[4],inactive
same,Potency,[5],21.6 µM (active)
same,"activity change, positive = activation",[6]; at 92.4 µM (top of the series),-45.1% (inactive) and -19.8% (inactive)
same,Potency,[17],inactive
same,Potency,[7],30.7 µM (active)
same,Potency,[8],inactive
same,Potency,[20],inactive
same,Potency,[9],inactive
same,Potency,[10],30.7 µM (active)
same,max response,[11],-24.2% (inactive)
same,Potency,[12],inactive
same,Potency,[13],inactive
same,Potency,[19],inactive
same,Potency,[14],inactive
same,Potency,[15],inactive
Nc1c(Cl)cc([N+](=O)[O-])cc1Cl,Potency,[2],inactive
same,Potency,[3],inactive
same,outcome,[16],inactive
same,Potency,[4],inactive
same,Potency,[5],30.8 µM (active) and 24.3 µM (active)
same,"activity change, positive = activation",[6]; at 92.4 µM (top of the series),-38.6% (inactive) and -54.4% (inactive)
same,Potency,[17],inactive
same,Potency,[7],inactive
same,Potency,[8],inactive
same,Potency,[9],inactive
same,Potency,[10],inactive
same,Potency,[18],inactive
same,max response,[11],-14.9% (inactive)
same,Potency,[12],inactive
same,Potency,[13],inactive
same,Potency,[19],inactive
same,Potency,[14],inactive
same,Potency,[15],inactive
CCC(=O)O[C@H]1CC[C@H]2[C@@H]3CCC4=CC(=O)CC[C@]4(C)[C@H]3CC[C@]12C,Potency,[1],inactive
same,Potency,[2],54.9 µM (active) and inactive
same,outcome,[16],inactive
same,Potency,[4],101 µM (active) and inactive
same,Potency,[17],inactive
same,Potency,[7],19.5 µM (active) and 23.9 µM (active)
same,Potency,[8],inactive
same,Potency,[9],19.5 µM (active) and 21.3 µM (active)
same,Potency,[10],21.9 µM (active) and 23.9 µM (active)
same,Potency,[18],inactive
same,Potency,[11],19.5 µM (active) and 23.9 µM (active)
same,Potency,[12],19.5 µM (active) and 5.35 µM (active)
same,Potency,[19],inactive
same,Potency,[14],43.6 µM (active)
same,Potency,[15],49 µM (active) and inactive
CN(C)c1ccc(C(=O)c2ccc(N(C)C)cc2)cc1,Potency,[2],inactive
same,outcome,[16],inactive
same,Potency,[17],inactive
same,Potency,[7],2.75 µM (active)
same,Potency,[8],inactive
same,Potency,[20],inactive
same,Potency,[9],inactive
same,Potency,[18],inactive
same,Potency,[11],3.47 µM (active)
same,Potency,[12],inactive
same,Potency,[13],inactive
same,Potency,[19],inactive
same,Potency,[14],inactive
same,Potency,[15],5.44 µM (active) and 1.95 µM (active)
CCCCOCCOP(=O)(OCCOCCCC)OCCOCCCC,Potency,[2],inactive
same,outcome,[16],inactive
same,Potency,[4],inactive
same,Potency,[17],inactive
same,Potency,[7],inactive
same,Potency,[8],inactive
same,Potency,[20],inactive
same,Potency,[9],inactive
same,Potency,[10],inactive
same,Potency,[18],inactive
same,max response,[11],-16.9% (inactive)
same,Potency,[12],inactive
same,Potency,[13],inactive
same,Potency,[19],inactive
Cc1ccc(OP(=O)(Oc2ccc(C)cc2)Oc2ccc(C)cc2)cc1,Potency,[1],12.2 µM (active) and 30.6 µM (active)
same,Potency,[2],inactive
same,outcome,[16],inactive
same,Potency,[5],inactive
same,"activity change, positive = activation",[6]; at 92.4 µM (top of the series),-19.4% (inactive) and -4.77% (inactive)
same,Potency,[17],inactive
same,Potency,[7],inactive
same,Potency,[8],inactive
same,Potency,[20],inactive
same,Potency,[9],inactive
same,Potency,[10],inactive
same,Potency,[18],inactive
same,max response,[11],-19.7% (inactive)
same,Potency,[12],inactive
same,Potency,[13],inactive
same,Potency,[19],inactive
same,Potency,[14],inactive
same,Potency,[15],4.36 µM (active) and inactive
C[C@]12CCC(=O)C(O)=C1CC[C@@H]1[C@@H]2CC[C@]2(C)C(=O)CC[C@@H]12,Potency,[2],inactive
same,Potency,[3],inactive
same,outcome,[16],inactive
same,Potency,[4],inactive
same,Potency,[5],54.5 µM (active) and inactive
same,"activity change, positive = activation",[6]; at 42.5 µM (top of the series),-8.87% (inactive)
same,"activity change, positive = activation",[6]; at 92.4 µM (top of the series),-37.5% (inactive)
same,Potency,[17],inactive
same,Potency,[7],inactive
same,Potency,[8],inactive
same,Potency,[9],inactive
same,Potency,[10],inactive
same,Potency,[18],inactive
same,max response,[11],-15.6% (inactive)
same,Potency,[12],inactive
same,Potency,[19],inactive
same,Potency,[14],inactive
same,Potency,[15],inactive
CCC(C)c1ccc(O)cc1 (stereo not given),Potency,[2],inactive
same,Potency,[3],inactive
same,outcome,[16],inactive
same,Potency,[5],inactive
same,"activity change, positive = activation",[6]; at 92.4 µM (top of the series),-5.15% (inactive) and 5.69% (inactive)
same,Potency,[17],inactive
same,Potency,[7],inactive
same,Potency,[8],inactive
same,Potency,[20],inactive
same,Potency,[9],49.4 µM (active) and 43.6 µM (active)
same,Potency,[10],inactive
same,Potency,[18],inactive
same,max response,[11],-20.1% (inactive) and -0.111% (inactive)
same,Potency,[12],43.6 µM (active)
same,Potency,[19],inactive
same,Potency,[14],43.6 µM (active)
same,Potency,[15],43.6 µM (active)
CCN(CC)C(=O)SCc1ccc(Cl)cc1,Potency,[2],inactive
same,Potency,[3],inactive
same,outcome,[16],inactive
same,Potency,[4],inactive
same,Potency,[5],inactive
same,"activity change, positive = activation",[6]; at 92.4 µM (top of the series),4.95% (inactive) and 6.33% (inactive)
same,Potency,[17],inactive
same,Potency,[7],inactive
same,Potency,[8],inactive
same,Potency,[9],inactive
same,Potency,[10],inactive
same,Potency,[18],inactive
same,max response,[11],-8.77% (inactive) and 0.16% (inactive)
same,Potency,[12],inactive
same,Potency,[19],inactive
same,Potency,[14],inactive
same,Potency,[15],inactive
CCOC(=S)S,Potency,[1],inactive
same,Potency,[3],28.4 µM (active)
same,Potency,[5],73 µM (active)
same,"activity change, positive = activation",[6]; at 92.4 µM (top of the series),-20.1% (inactive) and -29.8% (inactive)
same,Potency,[17],inactive
same,Potency,[7],inactive
same,Potency,[8],inactive
same,Potency,[20],inactive
same,Potency,[9],inactive
same,Potency,[10],inactive
same,Potency,[18],inactive
same,max response,[11],6.71% (inactive) and 5.31% (inactive)
same,Potency,[12],inactive
same,Potency,[13],inactive
same,Potency,[19],inactive
same,Potency,[14],inactive
same,Potency,[15],inactive
